{"source": "PubChem BioAssay", "note": "Inconclusive results are not listed. Active and inactive are the calls of the source. No cut-off is given here; in the data, nearly all actives have AC50 up to about 26 µM.", "data": [{"assay": "viability loss in pontine glioma line – cell-based, SU-DIPG-XXV, MIPE5.0, CellTiter-Glo, qHTS, dose response (AID 1347065);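 note: cells exposed to compound for 48 hours before ATP readout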", "conditions": "CellTiter-Glo ATP luminescence", "values": [{"smiles": "CCC(=O)NCC[C@@H]1CCc2ccc3c(c21)CCO3", "outcome": "inactive"}, {"smiles": "C=C1CC[C@@H]2[C@](C)(CO)[C@H](O)CC[C@@]2(C)[C@@H]1C/C=C1/C(=O)OC[C@H]1O", "AC50": "11.8 µM (active)"}, {"smiles": "CC(C)(S)[C@@H](N)C(=O)O", "outcome": "inactive"}, {"smiles": "CN[C@H](CC(C)C)C(=O)N[C@H]1C(=O)N[C@@H](CC(N)=O)C(=O)N[C@H]2C(=O)N[C@H]3C(=O)N[C@H](C(=O)N[C@H](C(=O)O)c4cc(O)cc(O)c4-c4cc3ccc4O)[C@H](O)c3ccc(c(Cl)c3)Oc3cc2cc(c3O[C@@H]2O[C@H](CO)[C@@H](O)[C@H](O)[C@H]2O[C@H]2C[C@](C)(N)[C@H](O)[C@H](C)O2)Oc2ccc(cc2Cl)[C@H]1O", "outcome": "inactive"}, {"smiles": "CC[C@@]1(O)C[C@H](O[C@H]2C[C@H](N(C)C)[C@H](O[C@H]3C[C@H](O)[C@H](O[C@H]4CCC(=O)[C@H](C)O4)[C@H](C)O3)[C@H](C)O2)c2c(cc3c(c2O)C(=O)c2c(O)cccc2C3=O)[C@H]1C(=O)OC", "AC50": "14.8 µM (active)"}, {"smiles": "COc1cc([C@@H]2c3cc4c(cc3[C@@H](O[C@@H]3O[C@@H]5CO[C@@H](c6cccs6)O[C@H]5[C@H](O)[C@H]3O)[C@H]3COC(=O)[C@H]23)OCO4)cc(OC)c1O", "AC50": "5.9 µM (active)"}, {"smiles": "C[C@H]1O[C@@H](O[C@H]2[C@@H](O)C[C@H](O[C@H]3[C@@H](O)C[C@H](O[C@H]4CC[C@@]5(C)[C@H](CC[C@@H]6[C@@H]5C[C@@H](O)[C@]5(C)[C@@H](C7=CC(=O)OC7)CC[C@]65O)C4)O[C@@H]3C)O[C@@H]2C)C[C@H](O)[C@@H]1O", "AC50": "0.166 µM (active)"}, {"smiles": "CCC[C@@H]1C[C@@H](C(=O)N[C@@H]([C@H]2O[C@H](SC)[C@H](O)[C@@H](O)[C@H]2O)[C@H](C)Cl)N(C)C1", "outcome": "inactive"}, {"smiles": "CC(C)(O)CC[C@@H](O)[C@](C)(O)[C@H]1CC[C@@]2(O)C3=CC(=O)[C@@H]4C[C@@H](O)[C@@H](O)C[C@]4(C)[C@H]3CC[C@]12C", "outcome": "inactive"}, {"smiles": "C=C(C)[C@@H]1CC[C@]2(C(=O)O)CC[C@]3(C)[C@H](CC[C@@H]4[C@@]5(C)CC[C@H](O)C(C)(C)[C@@H]5CC[C@]43C)[C@@H]12", "AC50": "14.8 µM (active)"}, {"smiles": "COc1cc([C@@H]2c3cc4c(cc3[C@H](O)[C@H]3COC(=O)[C@@H]23)OCO4)cc(OC)c1OC", "AC50": "0.742 µM (active)"}, {"smiles": "Nc1ccn([C@@H]2O[C@H](CO)[C@@H](O)[C@H]2O)c(=O)n1", "outcome": "inactive"}, {"smiles": "COc1ccc([C@@H]2CC(=O)c3c(O)cc(O[C@@H]4O[C@H](CO[C@@H]5O[C@@H](C)[C@H](O)[C@@H](O)[C@H]5O)[C@@H](O)[C@H](O)[C@H]4O)cc3O2)cc1O", "outcome": "inactive"}, {"smiles": "COc1ccc(-c2cc(=O)c3c(O)cc(O[C@@H]4O[C@H](CO[C@@H]5O[C@@H](C)[C@H](O)[C@@H](O)[C@H]5O)[C@@H](O)[C@H](O)[C@H]4O)cc3o2)cc1O", "outcome": "inactive"}, {"smiles": "N=c1ccn2c(n1)O[C@H]1[C@H](O)[C@@H](CO)O[C@H]12", "outcome": "inactive"}, {"smiles": "COc1cc(NS(C)(=O)=O)ccc1Nc1c2ccccc2nc2ccccc12", "AC50": "11.8 µM (active)"}]}]}
